Assay results taken from PubChem BioAssay (Tox21).
Where “and” joins values, the source holds several entries; their conditions need not be identical. Equal values may be shown once. Records with an inconclusive call do not appear. Some compounds were tested as several samples or in several runs, with calls that do not always agree. Calls of active or inactive are those of the source. Calls come from the whole dose curve.

Assay: qHTS assay to identify small molecule agonists of H2AX - cell viability counter screen (AID 1224847); note: nearly all actives have a fitted effect of over 30% in size; for activity change, negative = cytotoxicity: top concentration of the series differs between compounds
Details: CHO-K1 viability, CellTiter-Glo luminescence, 3 h; series mostly up to 70.9 µM; activity change, negative = cytotoxicity: at the top concentration
Text: National Center for Advancing Translational Sciences [NCATS]
NIH Chemical Genomics Center [NCGC]
U.S. Environmental Protection Agency [EPA]
National Institutes of Environmental Health Sciences [NIEHS]
National Toxicology Program [NTP]
U.S. Food and Drug Administration [FDA]
HTRF phospho-H2AX (Ser139) assay (Cisbio Bioassays, US) enables the quantitative detection of the histone variant H2AX when phosphorylated on serine 139. When double-stranded DNA breaks, either by ionizing radiation or endogenous physiological processes, H2AX becomes phosphorylated at Ser139. This phospho-Ser139 serves as a sensitive biomarker for the detection of such breaks, localizing the site of DNA repair. So, HTRF phospho-H2AX Ser139 is a pertinent assay to study genome stability, the cell cycle, DNA repair, and it serves as a biomarker for cancer, and to understand aging. Wild type CHO-K1 cells were used to identify the inducers of Phospho-H2AX Ser 139 from the Tox21 compound collections. Also cytotoxicity of the Tox21 10K compound library against the CHO-K1 cell line was tested by measuring the cell viability using CellTiter-Glo assay (Promega, Madison, WI).
Tox21 Assay Protocol Summary:
The CHO-K1 cells suspended in culture medium containing 10% FBS were dispensed at 1000 cells/ 3 ul/well in 1536-well white wall/solid bottom plates (Greiner Bio-One North America, NC) using a Multidrop Combi (Thermo Fisher Scientific Inc., Waltham, MA). After the assay plates were incubated at 37C overnight, 23 nl of compounds at 15 concentrations (from 5-48 columns) or positive control (from 1 to 4 columns) were transferred to the assay plates using a Pintool station (Wako, San Diego, CA) into each well resulting in a final DMSO concentration of 0.76%. After 3hr incubation at 37C, 3 uL/well CellTiter-Glo luminescent cell viability reagent (Promega Corporation, Madison, WI) was added using a Flying Reagent Dispenser (FRD) (Aurora Discovery, CA). After incubation at room temperature for 30 min, the luminescence intensity was read using a ViewLux plate reader (PerkinElmer, Waltham, MA).
% is set by controls: 0 for no effect and ±100 for the full control effect; potency is the fitted concentration of half-maximal effect.

SMILES	activity change, negative = cytotoxicity	Potency
N#CSc1ccc(N)c([N+](=O)[O-])c1	-7.2% [at 154 µM] (inactive)	–
CCN(C(=O)c1cc(C)cc(OC[C@H](C)Nc2ccncc2)c1)C(C)C	0.514% (inactive)	–
Nc1cc(C(F)(F)F)ccc1S	-5.38% (inactive)	–
COc1ccc(CN2CCN(C(c3ccc(F)cc3)c3ccc(F)cc3)CC2)c(OC)c1OC	–	49.2 µM (active)
CCN(CCC#N)c1ccc(N=Nc2c(Cl)cc([N+](=O)[O-])cc2Cl)cc1	–	56.6 µM (active)
Nc1ccc(N)c2ccccc12	–	101 µM (active)
CC(C)c1ccc2c(c1)CC[C@H]1[C@](C)(CN)CCC[C@]21C	–	89.8 µM (active)
COc1ccc(-c2ccc3cc(C(=O)O)ccc3c2)cc1C12CC3CC(CC(C3)C1)C2	-0.903% (inactive)	–
CCCC(=O)OC[C@@H](OC(=O)CCC)[C@@H](OC(=O)CCC)[C@H](Cn1c2nc(=O)[nH]c(=O)c-2nc2cc(C)c(C)cc21)OC(=O)CCC	2.63% (inactive)	–
Oc1cc2ccccc2c2ccccc12	–	28.4 µM (active)
CCCC(C)c1ccccc1O (stereo not given)	–	80 µM (active)
Clc1ccccc1C(c1ccccc1)(c1ccccc1)n1ccnc1	–	40.1 µM (active) and inactive
[Cl][Au]([Cl])[Cl]	9.73% [at 154 µM] (inactive)	–
CCCCC(CC)COC(=O)c1ccccc1C(=O)O (stereo not given)	-3.27% [at 154 µM] (inactive)	–
C=C(C)C(=O)OCC(O)COc1ccc(C(C)(C)c2ccc(OCC(O)COC(=O)C(=C)C)cc2)cc1 (stereo not given)	–	35.7 µM (active)
CC(C)OC(=O)c1cc2c(OCC(O)CNC(C)(C)C)cccc2[nH]1 (stereo not given)	2.49% (inactive)	–
CN(C)c1ccc(SC#N)cc1	-0.999% [at 154 µM] (inactive)	–
CCCCCCCCCCCCCCCCCC[N+](C)(C)Cc1ccccc1	–	45.4 µM (active)
CC(=O)S[C@@H]1CC2=CC(=O)CC[C@]2(C)[C@H]2CC[C@@]3(C)[C@@H](CC[C@@]34CCC(=O)O4)[C@H]12	5.77% [at 154 µM] (inactive)	–
Oc1c(Cl)cc(Cl)c2cccnc12	9.7% (inactive)	–

SMILES	activity change, negative = cytotoxicity	Potency
CCCCCCCCCOC(=O)c1ccc(O)cc1	–	99.3 µM (active)
Nc1ccc2c3c(cccc13)-c1ccccc1-2	2.02% [at 154 µM] (inactive)	–
OCCN1CCN(CC/C=C2/c3ccccc3Sc3ccc(C(F)(F)F)cc32)CC1	–	55.2 µM (active)
CSc1ccc(C(=O)c2[nH]c(=O)[nH]c2C)cc1	4.9% (inactive)	–
CCOC(=O)O[C@H](C)OC(=O)c1ccc2c(c1)cc(C(=O)NC1CCN(C(C)C)CC1)n2Cc1cc(-c2ccc(Cl)s2)on1	–	37.5 µM (active)
CCCCCCCC/C=C/CCCCCCCC1=NCCN1CCO	–	101 µM (active)
C[C@H]1[C@H]2CC[C@H]3[C@@H]4CC=C5C[C@@H](N(C)C)CC[C@]5(C)[C@H]4CC[C@]23CN1C	-1.21% (inactive)	–
COC(=O)C1=C(C)NC(C)=C(C(=O)OCCc2ccc(N3CCN(C(c4ccccc4)c4ccccc4)CC3)cc2)C1c1cccc([N+](=O)[O-])c1 (stereo not given)	1.06% (inactive)	–
CC(C)(C)CC(C)(C)c1ccc(OCCOCC[N+](C)(C)Cc2ccccc2)cc1	–	101 µM (active) and 49.2 µM (active)
CN(C)CCCOC1(Cc2ccccc2)CCCCCC1	-6.74% (inactive)	–
CNCc1cc(F)ccc1Oc1ccc(Cl)c(Cl)c1	–	45 µM (active)
CC(C)(C)C1CCC(CC2=C(O)c3ccccc3C(=O)C2=O)CC1 (stereo not given)	-8.6% (inactive)	–
CC1=NC(C)OC1C (stereo not given)	-1.19% [at 154 µM] (inactive)	–
O=C(c1ccc(F)cc1)C1CCN(CCn2c(=O)[nH]c3ccccc3c2=O)CC1	-6.22% (inactive)	–
Clc1ccc2nsnc2c1NC1=NCCN1	2.98% (inactive)	–
Cc1ccc(O)c(C(C)(C)C)c1	–	89.6 µM (active)
CCCCCCCCNC(C)C(O)c1ccc(SC(C)C)cc1 (stereo not given)	–	43.8 µM (active)
CCCCCOC(=O)CCCC	-8.71% [at 154 µM] (inactive)	–
CCCCCCCC[P+](CCCCCCCC)(CCCCCCCC)CCCCCCCC	–	7.95 µM (active)
COCCCC/C(=N\OCCN)c1ccc(C(F)(F)F)cc1	0.557% (inactive)	–
